Here are results for ten compounds from PubChem BioAssay (Tox21).

SMILES strings stand for the structures. Unmarked numbers belong to inactive results. Records with an inconclusive call do not appear. Calls of active or inactive are those of the source. Unless noted, calls follow the shape of the full dose curve.

Assay [1] can be described thus: Nuclear factor erythroid 2-related factor 2/antioxidant responsive element (Nrf2/ARE) small molecule agonists: qHTS cell viability counter screen in human keratinocytes (AID 1919968; active = well fitted curve in the direction sought with a large enough effect in the repeat runs; an effect the other way counts as inactive or inconclusive; also: nearly all actives have a fitted effect of over 55% in size). The gist of the method: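 Viability counter-screen: KeratinoSens reporter cells, DMSO-delivered compounds, 23 h at 37 C, CellTiter-Fluor fluorescence.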
(In general: qHTS replaces the single test concentration by a dilution series.)

A short description of assay [2]: Nuclear factor erythroid 2-related factor 2/antioxidant responsive element (Nrf2/ARE) small molecule agonists: luciferase reporter gene qHTS assay in human keratinocytes (AID 1919969). Also: nearly all actives have a fitted effect of over 35% in size. Also: potency is read from the fitted curve at half-maximal effect. Background: A reporter such as luciferase makes a cellular process visible.
Assay [3] addresses Gonadotropin-releasing hormone receptor (Homo sapiens) (UniProt P30968). Put plainly: Human gonadotropin-releasing hormone receptor (GnRHR) small molecule agonists, calcium flux assay in GnRHR-HEK293 cells (AID 1920063). Also: nearly all actives have a fitted effect of over 35% in size. The gist of the method:
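Tox21-format agonist screen using human GnRHR-expressing HEK293 cells and a fluorescent calcium dye; kinetic 3-min fluorescence reading after compound addition, 15-point concentration series run in triplicate.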

For assay [4], the target named is KiSS-1 receptor (Homo sapiens) (UniProt Q969F8). Put plainly: Human kisspeptin (KISS1R) small molecule agonists, calcium flux assay in KISS1R-HEK293 cells (AID 1920064; active = well fitted curve in the direction sought with a large enough effect in the repeat runs; an effect the other way counts as inactive or inconclusive). The gist of the method: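 Intracellular calcium mobilization in KISS1R-HEK293 cells was recorded by fluorescence (Ex/Em 480/540) for 3 min following compound addition to cells pre-loaded 1 h with calcium dye.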
(Calcium assays in cells follow changes in intracellular calcium, usually with a dye or a luminescent sensor.)

Assay [5] in a line: G protein-coupled receptor (GPCR) small molecule agonists, calcium flux assay: HEK293 wild type cell line counter screen (AID 1920065). Summed up: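 In this agonist-mode screen, ATP is the positive control and DMSO the vehicle. Cells grow 18 h before a 1 h dye incubation at 37 C; signal is taken at Ex/Em 480/540 over 3 min.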
A short description of assay [6]: p53 small molecule agonists, cell-based qHTS assay with human liver microsomes (AID 1963577).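 Also: p53 response element beta-lactamase reporter cells with liver microsomes plus NADPH.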 The gist of the method:
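HLM-supplemented p53RE-bla reporter assay: 16 h compound exposure at 37 C, microsomes and NADPH each 0.5 mg/mL final, read by fluorescence intensity.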

A short description of assay [7]: p53 small molecule agonists, cell-based qHTS assay with rat liver microsomes (AID 1963578). Summed up:
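Quantitative HTS of the Tox21 10K library: p53RE-bla cells, rat liver microsomes plus NADPH at 0.5 mg/mL final each, 16 h at 37 C, beta-lactamase fluorescence detection.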

Assay [8] can be described thus: p53 small molecule agonists, cell-based qHTS assay with human liver microsomes: qHTS cell viability counter screen (AID 1963579). Also: nearly all actives have a fitted effect of over 45% in size. Summed up:
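Viability of p53RE-bla cells is measured as CellTiter-Glo luminescence following a 16 h, 37 C incubation with compound, liver microsomes from human donors and NADPH.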

A short description of assay [9]: p53 small molecule agonists, cell-based qHTS assay with rat liver microsomes: qHTS cell viability counter screen (AID 1963580). Also: nearly all actives have a fitted effect of over 45% in size. The gist of the method:
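Viability is assessed in parallel with the p53 reporter read: HCT-116 p53RE-bla cells receive compounds plus rat microsomes and NADPH (0.5 mg/mL final apiece), incubate 16 h at 37 C, and then CellTiter-Glo luminescence is recorded.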

The nature of assay [10]: p53 small molecule agonists, cell-based qHTS assay: qHTS cell viability counter screen (AID 1963581). Also: nearly all actives have a fitted effect of over 45% in size. Summed up:
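Compounds are pinned onto HCT-116 p53RE-bla cells and left 16 h at 37 C. Following the reporter FRET read, ATP is quantified by CellTiter-Glo luminescence after 30 min at room temperature.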

Assay [11] is described as follows: p53 small molecule agonists, cell-based qHTS assay (AID 1963582; active = well fitted activation curve with a large enough effect in the signal ratio in the repeat runs, not every such curve was filed as active; the % refers to the signal ratio). The gist of the method: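 Agonist activity was scored from beta-lactamase FRET fluorescence in p53RE-bla cells treated 16 h at 37 C with compounds in DMSO, substrate incubation being 2 h at room temperature.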
In assay [12] the target is 5-hydroxytryptamine receptor 2A (Homo sapiens) (UniProt P28223). Put plainly: 5-hydroxytryptamine receptor 2A (HTR2A) small molecule antagonists, cell-based qHTS assay (AID 1963586). Also: nearly all actives have a fitted effect of over 45% in size. Summed up: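 Antagonist-mode intracellular calcium assay: DOI (4 nM) added after 5 min compound pre-incubation at room temperature to dye-loaded HTR2A-CHO cells. Fluorescence followed for 3 min, sampled every second.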

The target is the same in assay [13]. Put plainly: 5-hydroxytryptamine receptor 2A (HTR2A) small molecule agonists, cell-based qHTS assay (AID 1963587). Also: nearly all actives have a fitted effect of over 30% in size. Summed up: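 CHO cells stably expressing human HTR2A, plated 18 h, loaded with calcium dye 1 h at 37 C. Agonist mode: compounds added and intracellular calcium fluorescence recorded kinetically for 2 min at 1 sec intervals.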
Assay [14] has as its target Muscarinic acetylcholine receptor M1 (Homo sapiens) (UniProt P11229). Put plainly: Cholinergic receptor muscarinic 1 (CHRM1) small molecule agonists, cell-based qHTS assay (AID 1963589). Also: nearly all actives have a fitted effect of over 35% in size. Summed up:
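Stable CHRM1-CHO cells (human receptor) were incubated 18 h, dye-loaded for 1 h at 37 C and exposed to test compounds for agonist activity, with calcium-dependent fluorescence followed kinetically.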

Assay [15] can be described thus: cAMP Responsive Elements (CRE) small molecule agonists, cell-based qHTS assay (AID 1963590). The gist of the method:
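FRET-based beta-lactamase readout (LiveBLAzer B/G, 2 h RT) quantified CRE activation in HEK 293T CRE-bla cells after 3 h treatment with DMSO-dissolved compounds.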

A short description of assay [16]: cAMP Responsive Elements (CRE) small molecule antagonists, cell-based qHTS assay (AID 1963591; active = well fitted inhibition curve with a large enough effect in the signal ratio in the repeat runs, not every such curve was filed as active; the % refers to the signal ratio). The gist of the method: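 qHTS in CRE-bla HEK 293T cells: compound in DMSO, then 0.25 uM NKH477 (final), 3 h at 37 °C/5% CO2; beta-lactamase FRET read-out after 2 h substrate incubation.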
For assay [17], the target named is Beta-2 adrenergic receptor (Homo sapiens) (UniProt P07550). Put plainly: Adrenergic beta2 receptor (ADRB2) small molecule antagonists, cell-based qHTS assay (AID 1963592). Also: series mostly up to about 92 µM; nearly all actives have a fitted effect of over 50% in size. The gist of the method: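 Cells (CHO, stable ADRB2 overexpression) incubated 18-20hr at 37C; compounds added from DMSO; agonist mix (1nM isoproterenol, 100uM IBMX, 25uM Ro-20-1724) added; 0.5hr RT; d2-cAMP and anti-cAMP-cryptate added; 1hr RT; 665/615 nm read.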

For assay [18], the target named is D(2) dopamine receptor (Homo sapiens) (UniProt P14416). The experiment in a line: Dopamine D2 receptor (DRD2) small molecule agonists, cell-based qHTS assay (AID 1963594). Also: nearly all actives have a fitted effect of over 35% in size. The gist of the method: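 HEK293 cells stably expressing human DRD2, pre-treated with PDE inhibitor Ro20-1724 (0.1 mM final) and compound 10 min at room temperature, then stimulated with NKH477 (200nM […]) for 30 min. cAMP read by HTRF (665/620 nm).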

The target is the same in assay [19]. Put plainly: Dopamine D2 receptor (DRD2) small molecule antagonists, cell-based qHTS assay (AID 1963595; active = well fitted inhibition curve with a large enough effect in the signal ratio in the repeat runs, with a control signal flat; the % refers to the signal ratio). The gist of the method:
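In this cell-based antagonist screen, compounds act for 10 min at room temperature before a 30 min challenge with 12 nM quinpirole and 200 nM NKH477. cAMP is quantified by HTRF competition in DRD2-HEK293 cells containing 0.1 mM Ro20-1724.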

Assay [20] concerns the target Muscarinic acetylcholine receptor M1 (Homo sapiens) (UniProt P11229). Put plainly: Cholinergic receptor muscarinic 1 (CHRM1) small molecule antagonists, cell-based qHTS assay (AID 1963588). Also: nearly all actives have a fitted effect of over 40% in size. The gist of the method:
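CHRM1-CHO calcium-flux assay, antagonist mode. Cells were seeded 18 h, dye-loaded 1 h at 37 C and given compound for 5 min at RT, then acetylcholine was added at 50nM. FDSS fluorescence was read 3 min; 15 concentrations, three runs.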
% is scaled to controls: 0 for no effect and ±100 for the full control effect.

KiSS-1 receptor (Homo sapiens), sequence (Q969F8 whole entry, looked up): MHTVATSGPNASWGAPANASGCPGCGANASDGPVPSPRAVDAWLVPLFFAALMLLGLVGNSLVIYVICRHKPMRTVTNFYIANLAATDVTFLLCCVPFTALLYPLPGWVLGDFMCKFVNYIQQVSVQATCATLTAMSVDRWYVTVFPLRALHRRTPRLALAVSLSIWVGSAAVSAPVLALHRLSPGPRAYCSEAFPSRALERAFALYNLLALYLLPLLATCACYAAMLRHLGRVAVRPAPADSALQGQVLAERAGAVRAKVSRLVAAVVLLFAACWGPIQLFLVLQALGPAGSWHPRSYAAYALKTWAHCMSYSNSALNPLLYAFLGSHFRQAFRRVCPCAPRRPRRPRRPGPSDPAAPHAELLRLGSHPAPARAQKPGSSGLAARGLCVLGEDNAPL
Muscarinic acetylcholine receptor M1 (Homo sapiens), sequence (P11229 whole entry, looked up): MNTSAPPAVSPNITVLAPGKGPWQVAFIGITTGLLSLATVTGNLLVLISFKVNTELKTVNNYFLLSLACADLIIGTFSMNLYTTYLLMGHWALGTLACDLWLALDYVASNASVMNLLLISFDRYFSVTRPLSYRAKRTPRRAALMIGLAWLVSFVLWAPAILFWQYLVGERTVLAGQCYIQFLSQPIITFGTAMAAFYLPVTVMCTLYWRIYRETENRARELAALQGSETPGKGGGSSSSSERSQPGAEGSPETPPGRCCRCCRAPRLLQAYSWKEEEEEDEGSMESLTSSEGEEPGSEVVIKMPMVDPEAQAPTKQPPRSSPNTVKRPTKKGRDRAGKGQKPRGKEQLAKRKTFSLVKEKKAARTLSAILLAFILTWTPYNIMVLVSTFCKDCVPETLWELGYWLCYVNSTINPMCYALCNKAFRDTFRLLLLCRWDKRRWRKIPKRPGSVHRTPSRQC
Gonadotropin-releasing hormone receptor (Homo sapiens), sequence (P30968 whole entry, looked up): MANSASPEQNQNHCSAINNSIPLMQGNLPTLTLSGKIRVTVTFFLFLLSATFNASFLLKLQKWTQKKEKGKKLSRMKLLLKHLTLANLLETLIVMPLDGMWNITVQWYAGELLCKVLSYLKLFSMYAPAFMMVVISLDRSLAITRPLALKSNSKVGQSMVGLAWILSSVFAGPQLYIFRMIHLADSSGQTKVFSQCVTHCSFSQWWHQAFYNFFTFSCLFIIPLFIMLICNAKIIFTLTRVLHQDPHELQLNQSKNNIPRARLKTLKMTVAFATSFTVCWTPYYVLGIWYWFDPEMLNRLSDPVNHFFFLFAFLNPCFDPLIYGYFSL
5-hydroxytryptamine receptor 2A (Homo sapiens), sequence (P28223 whole entry, looked up): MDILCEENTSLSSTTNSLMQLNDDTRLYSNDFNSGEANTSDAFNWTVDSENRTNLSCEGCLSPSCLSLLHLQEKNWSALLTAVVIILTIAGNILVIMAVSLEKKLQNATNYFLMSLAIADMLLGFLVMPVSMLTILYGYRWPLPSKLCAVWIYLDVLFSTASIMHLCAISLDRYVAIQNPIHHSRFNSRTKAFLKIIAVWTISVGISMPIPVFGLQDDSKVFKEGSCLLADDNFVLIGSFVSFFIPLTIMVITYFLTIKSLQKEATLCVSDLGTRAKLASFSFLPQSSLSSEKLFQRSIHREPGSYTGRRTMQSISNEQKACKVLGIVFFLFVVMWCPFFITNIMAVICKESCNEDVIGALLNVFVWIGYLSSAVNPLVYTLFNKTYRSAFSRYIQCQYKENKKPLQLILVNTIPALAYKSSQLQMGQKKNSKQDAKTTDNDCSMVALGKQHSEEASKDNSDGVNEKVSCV
D(2) dopamine receptor (Homo sapiens), sequence (P14416 whole entry, looked up): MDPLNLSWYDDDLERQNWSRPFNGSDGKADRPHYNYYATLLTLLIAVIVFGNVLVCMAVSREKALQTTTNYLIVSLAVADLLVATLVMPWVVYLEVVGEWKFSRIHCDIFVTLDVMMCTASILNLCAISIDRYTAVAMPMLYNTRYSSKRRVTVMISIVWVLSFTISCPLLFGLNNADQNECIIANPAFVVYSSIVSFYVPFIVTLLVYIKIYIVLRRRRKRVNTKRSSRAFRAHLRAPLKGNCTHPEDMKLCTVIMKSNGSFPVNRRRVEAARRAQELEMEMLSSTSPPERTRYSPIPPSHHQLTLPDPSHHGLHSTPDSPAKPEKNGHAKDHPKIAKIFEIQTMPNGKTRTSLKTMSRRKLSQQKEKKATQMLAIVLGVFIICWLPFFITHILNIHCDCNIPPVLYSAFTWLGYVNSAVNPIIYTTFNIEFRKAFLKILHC
Beta-2 adrenergic receptor (Homo sapiens), sequence (P07550 whole entry, looked up): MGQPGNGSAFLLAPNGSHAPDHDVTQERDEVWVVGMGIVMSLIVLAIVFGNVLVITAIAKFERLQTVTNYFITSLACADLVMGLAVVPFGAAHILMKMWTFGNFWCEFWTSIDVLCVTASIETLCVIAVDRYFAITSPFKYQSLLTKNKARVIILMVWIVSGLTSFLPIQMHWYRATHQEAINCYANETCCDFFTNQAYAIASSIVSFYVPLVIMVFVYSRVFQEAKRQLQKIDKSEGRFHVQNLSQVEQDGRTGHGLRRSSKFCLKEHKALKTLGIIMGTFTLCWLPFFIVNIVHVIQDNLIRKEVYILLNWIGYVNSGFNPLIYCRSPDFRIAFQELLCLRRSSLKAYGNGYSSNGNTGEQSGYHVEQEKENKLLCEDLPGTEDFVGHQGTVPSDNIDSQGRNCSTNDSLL

As to `CC(CC(=O)O)CC(C)(C)C` (stereo not drawn), the Potency result in assay [1], in assay [2], in assay [3], in assay [6], in [7] and in assay [8] was “inactive” each time. Also, the Potency entry in assay [9], in assay [10], in [11], in assay [12], in assay [13] and in assay [14] was “inactive” each time. Also, the Potency entry in [15], in assay [16], in assay [17], in [18] and in assay [19] was “inactive” in each case. For the same compound, the outcome in assay [4] and in assay [5] was inactive.
For the compound `O=C(OCCCCCCOC(=O)c1ccccc1)c1ccccc1`, the Potency entry in assay [1], in [3], in assay [6], in [7], in assay [8] and in [9] was “inactive” each time. The Potency entry in [10], in assay [11], in assay [12], in assay [13], in assay [14] and in assay [15] was “inactive” in each case. The Potency result in assay [16], in assay [18] and in assay [19] was “inactive” each time. The Potency in assay [2] is 68.6 µM (active). In addition, the outcome in assay [4] and in assay [5] was inactive.
With `CC(C)(C)c1cc(C=O)cc(C(C)(C)C)c1O`, the Potency result in [1], in assay [2], in assay [3], in assay [6], in assay [7] and in assay [8] was “inactive” throughout. Further, the Potency result in assay [9], in [10], in assay [11], in [12], in assay [13] and in assay [14] was “inactive” throughout. For the same compound, the Potency result in [15], in assay [16], in assay [17] and in [19] was “inactive” in each case. Also, the outcome in assay [4] and in assay [5] was inactive.
Consider `Cc1c(C)n(CCN(C)C)c2ccc(C(=O)OCCN(C)C)cc12`, for which the Potency entry in [1], in [3], in assay [6], in [7], in assay [8] and in assay [9] was “inactive” each time. Further, the Potency entry in [10], in assay [11], in [12], in assay [13], in assay [14] and in assay [15] was “inactive” in each case. Besides, the Potency entry in [17], in assay [18] and in assay [19] was “inactive” throughout. Further, the Potency in assay [2] is 29.8 µM (active). In addition, the outcome in assay [4] and in [5] was inactive.
On to `CC(C)(C)C(=O)C(=O)O`, for which the Potency entry in assay [1], in assay [2], in assay [3], in assay [6], in [7] and in [8] was “inactive” throughout. Moreover, the Potency result in assay [9], in assay [10], in [11], in assay [12], in [13] and in [14] was “inactive” throughout. Moreover, the Potency result in assay [15], in [17] and in assay [19] was “inactive” throughout. Further, the result in [4] and in assay [5] was inactive.
With `C[N+]1(CC2COC(c3ccccc3)(c3ccccc3)O2)CCCCC1` (stereo not drawn), the activity change, negative = cytotoxicity in [1] was -0.244% [at 19 µM]; in assay [8], -12% [at 13.5 µM]; in assay [9] it was 4.65% [at 13.5 µM]; in [10] it was -20.9% [at 13.5 µM]. Further, the activity, positive = activation in [2] is -7.02% [at 19 µM]. Besides, the activity change in [3] is -0.634% [at 11.8 µM, stronger effect = higher value]. Besides, the activation in [4] was -1.44% [at 15.8 µM]; in assay [5], 0.724% [at 11.8 µM]; in assay [6], 0.35% [at 13.5 µM]; in assay [7] it was -0.64% [at 13.6 µM]; in assay [11], 0.97% [at 13.5 µM]; in assay [13], -9.9% [at 15.9 µM]. The activation is 10.6% [at 15.8 µM] in assay [14], -0.37% [at 19 µM] in [15] and -6.08% [at 19 µM] in assay [18]. Further, the activity, negative = inhibition in assay [12] was -7.46% [at 12.7 µM]. Moreover, the activity change, negative = inhibition in assay [16] is 1.85% [at 18.9 µM]; in [17] it was -7.43% [at 19 µM].
With `Cc1ccc(N(CCO)CCO)cc1`, the Potency result in assay [1], in [2], in assay [3], in [6], in [7] and in [8] was “inactive” in each case. Besides, the Potency entry in assay [9], in [10], in [11], in assay [12], in assay [13] and in assay [14] was “inactive” each time. Besides, the Potency entry in assay [15], in assay [16], in assay [17], in assay [18] and in assay [19] was “inactive” throughout. Moreover, the result in [4] and in assay [5] was inactive.
On to `c1ccc(CC2=NCCN2)cc1`, for which the Potency entry in [1], in assay [2], in assay [3], in assay [6], in assay [7] and in assay [8] was “inactive” throughout. The Potency result in assay [9], in assay [10], in assay [11], in [12], in [20] and in assay [14] was “inactive” in each case. The Potency result in assay [15], in assay [16], in assay [17], in assay [18] and in assay [19] was “inactive” throughout. The result in assay [4] and in assay [5] was inactive.
For the compound `OCC(O)c1ccccc1` (stereo not drawn), the Potency result in assay [1], in assay [2], in assay [3], in assay [6], in [7] and in assay [8] was “inactive” in each case. Also, the Potency result in assay [9], in assay [10], in assay [11], in [12], in assay [13] and in [14] was “inactive” each time. In addition, the Potency result in assay [15], in assay [16], in [17], in assay [18] and in assay [19] was “inactive” throughout. Moreover, the outcome in [4] and in assay [5] was inactive.
Turning to `Cc1ccccc1C(=O)O`, the Potency result in assay [1], in assay [2], in [3], in [6], in assay [7] and in assay [8] was “inactive” in each case. The Potency entry in assay [9], in assay [10], in assay [11], in assay [12], in assay [13] and in assay [14] was “inactive” throughout. The Potency entry in assay [15], in [16], in [18] and in assay [19] was “inactive” throughout. In addition, the outcome in [4] and in assay [5] was inactive.
